Test results: ChEMBL document CHEMBL3988442, “University of Dundee, Small-Polar-MMV Screening Library” (2021)

molecular target: AMP-activated protein kinase, AMPK (Homo sapiens) (UniProt P54646+O43741+P54619+Q9UGJ0+Q9Y478+Q13131+Q9UGI9); experiment: AMP-dependent Kinase enzyme assay. An in vitro enzyme assay that detects ADP turnover that is directly proportional to AMPK activity. This uses naive AMPK that is activated during the assay with MK-8722; assay type: functional; parameters: scale not given: direction of the effect not stated beside the values; conditions: 30 µM

**Q.** With `Cc1nccn1-c1ccc(C(=O)NCC(F)(F)F)nn1` as the compound, how does the Percent Effect read?
**A.** -3.73%

**Q.** Which Percent Effect does the source give for `Clc1ccccc1CCn1ccnc1-c1cn(C2CCNCC2)nn1` here?
**A.** -7.28%

**Q.** How did the Percent Effect turn out when `CCn1cc(CN(C)Cc2cnn(-c3ccc(F)cc3)c2)cn1` was run?
**A.** 13.6%

**Q.** Which Percent Effect does the source give for `O=C(O)CC(CC(=O)N(Cc1ccsc1)C1CC1)c1cccs1` (stereo unspecified) here?
**A.** -2.55%

**Q.** How did the Percent Effect turn out when `CCOCCC(=O)NC(c1noc(C)n1)c1ccccc1F` (stereo unspecified) was run?
**A.** 1.15%

**Q.** How did the Percent Effect turn out when `N#CCCn1cnc2c(Br)cccc2c1=O` was run?
**A.** -5.95%

**Q.** `Cn1cccc1CN(C(=O)CC(CC(=O)O)c1cccs1)C1CC1` (stereo unspecified) was tested. Which Percent Effect did it give?
**A.** -2.3%

**Q.** For `N#CC1(C(=O)N2C[C@H]3CC[C@@H]2CN(Cc2ccncc2)C3)CCOCC1`, which Percent Effect is on record?
**A.** -2.51%

**Q.** `COCCOc1cccc(CNCc2ccc(-n3cncn3)nc2)c1` was tested. Which Percent Effect did it give?
**A.** 3.28%

**Q.** With `CN(Cc1cc(Br)cn1C)C(=O)Cc1cccc(O)c1` as the compound, how does the Percent Effect read?
**A.** -0.828%

**Q.** With `CN(CCc1ccccc1)c1cnn(C)c(=O)c1Br` as the compound, how does the Percent Effect read?
**A.** 7.95%

**Q.** With `CCN(C)Cc1cccc(CNC(=O)CSCc2ccncc2)c1` as the compound, how does the Percent Effect read?
**A.** -11.3%

**Q.** `OCCC1CCN(c2ccnc3ccsc23)C1` (stereo unspecified) was tested. Which Percent Effect did it give?
**A.** 1.38%

**Q.** For `CN(CCn1cncc1-c1cnc(N2CCOCC2)nc1)C1CCCC1`, which Percent Effect is on record?
**A.** 12.2%

**Q.** For `CCn1c(C2CCN(C(=O)c3ccc4cc[nH]c4c3)CC2)n[nH]c1=O`, which Percent Effect is on record?
**A.** -10.8%

**Q.** With `Cc1cc(C)n(C2CN(c3nc(N)nc4c3CCCC4)C2)n1` as the compound, how does the Percent Effect read?
**A.** -1.57%

**Q.** With `COCCNc1ccc(CNCc2cnc3nc(C)cc(C)n23)cc1` as the compound, how does the Percent Effect read?
**A.** -9.48%

**Q.** For `CCn1cc(CNCCNc2ncc(Cl)cc2Cl)cn1`, which Percent Effect is on record?
**A.** 4.84%

**Q.** Which Percent Effect does the source give for `CSc1nccc(N2CCC(NCc3ccc4c(c3)OCO4)CC2)n1` here?
**A.** 15%

**Q.** Which Percent Effect does the source give for `Cc1ncoc1C(=O)N1CCOC(Cc2ccccc2)C1` (stereo unspecified) here?
**A.** 8.13%

**Q.** Which Percent Effect does the source give for `COCCN(C)C[C@@H]1CN(c2cc(C)nc3ccccc23)C[C@@H]1CO` here?
**A.** -6.62%
